# Data reported in PMC12136788.
# Whole data set: some 24,000 sequences, median “enrichment r” near 0.99, cut for the highest 2% near 3.7. The entries come from a sample that favours the highest values as a whole.
# T1: UNK ZnF1-3 (human, UniProt Q9C0B0 31-174)
# T1 sequence: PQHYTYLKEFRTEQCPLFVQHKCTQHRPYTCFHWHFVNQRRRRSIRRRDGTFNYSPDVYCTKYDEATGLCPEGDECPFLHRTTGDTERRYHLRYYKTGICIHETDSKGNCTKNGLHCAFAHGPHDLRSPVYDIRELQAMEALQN
# B1: chr22:38201524:38201525:+_ENSG00000189060_ENST00000340857|hu_hu|FALSE|FALSE (ssRNA)
# RNA: GGGAGUUCUACAGUCCGACGAUCCGCAGGGGCGGACGUGGAAUUCUCGGUCAUGGUGGCCUGUCUGGUCCGGCUGUUGAAGGCGCCUUCCAAAGGGCCAGCCCUCGUCGGAGGCUGAGCAAAGCCUGCCUCGGGAUCUGCUCCCAACAGAGGAUUGAGCAUCA
# B2: chr16:17038481:17038482:+_ENSMUSG00000063358_ENSMUST00000069107|mus_mus|FALSE|FALSE (ssRNA)
# RNA: GGGAGUUCUACAGUCCGACGAUCCUUGUCCUGACCAAUUUAAGAUCUGUAUCCUGGCUGGAAUCUAGCAGUCUCUUCAAAAAUGAGUUCUUUGAGCUUCUCCUUAGGUAAGUCGUCCAACUCCAUGUCAAACUUGAAUGGCGCCAACAGAGGAUUGAGCAUCA
# B3: chr11:77336104:77336105:-_ENSG00000074201_ENST00000525064|hu_mus|hu_hu_hu_mus_False|48_108 (ssRNA)
# RNA: GGGAGUUCUACAGUCCGACGAUCCUCGCACAUUGCAGUGAACAUCGCCUCCAAUGCUGACUUAUCACUGGGCACAAAUCGAAAUUCAGUAAUAGGUUCAACAUCAUCAUUGUCUUCCUCAUCUUCAUCAGAGAGAGGUUCUUUCAACAGAGGAUUGAGCAUCA
# B4: 42454244_42454364_2548_CDS_ENSG00000166887_ENST00000318006|human|control|control (ssRNA)
# RNA: GGGAGUUCUACAGUCCGACGAUCAUGGAGAAGGUUCUUGAGCACUUGAUUGAACCGUUUCUUUUGUGCAUUUUCUUCCAAGACCUUUUCCAGGAAGAUGCGUAUGUCAUUGAUCUGAGUGUUUGCUGGCAGAAGGUUGAGGGCCAACAGAGGAUUGAGCAUCA
# B5: chr3:9412954:9412955:+_ENSG00000134077_ENST00000452837|hu_mus|hu_hu_hu_mus_False|1_78 (ssRNA)
# RNA: GGGAGUUCUACAGUCCGACGAUCGGUUGAUAUCUCUUCUUUGAUGGCUGGAUUUUCAUAAUAAUCUAAGAUAUGUGAAUCUGAAGUGCUGCUGGCAUGCUUUUUCUUACCAUCUUUCUCAUCUGCUUUGUCUCCUUGUCCAUUCAACAGAGGAUUGAGCAUCA
# B6: chr3:148802587:148802588:-_ENSG00000071794_ENST00000310053|hu_mus|FALSE|FALSE (ssRNA)
# RNA: GGGAGUUCUACAGUCCGACGAUCUCCAACAACUUGUCCUCUCAUAGUUCCAAAUAAAACCAAAUCUUGCUCUUCAUCACUCGUUAGGAAGUCAUCUGGAGGAAUAAUGUCUUGGAAUUCAAAAUGUGGCAAGAAAGUUGAGUACAACAGAGGAUUGAGCAUCA
# B7: 54532081_54532201_669_3pUTR_ENSMUSG00000073678_ENSMUST00000097739|mouse|control|control (ssRNA)
# RNA: GGGAGUUCUACAGUCCGACGAUCGACUGAGCAGAGACAUAAAGAAAGCAAAAGAAACACCACAGGGAAGGUUUCAACUGUAGUAACCAGACAUCUACACCAAAAAUGGAUUGUGCAAAACAACUGAUUUUUUUUUUUUUUUUACAACAGAGGAUUGAGCAUCA
# B8: 110765750_110770449_1192_CDS_ENSG00000174437_ENST00000539276|human|control|control (ssRNA)
# RNA: GGGAGUUCUACAGUCCGACGAUCCUCAUUAAGGGAACAAGUAUCACCUUCCACUCUGUCCAGAAUGAACAUCCUGCAGACUGACAUCUGGUUUGUUGUAAGUGUACCAGUCUUGUCUGAGCAGAUAACAGAAGUACAACCAAGCAACAGAGGAUUGAGCAUCA
# B9: chr1:33860009:33860010:-_ENSMUSG00000042197_ENSMUST00000044455|mus_mus|motif|central (ssRNA)
# RNA: GGGAGUUCUACAGUCCGACGAUCGCUGGAGAUAUCCCAAGGAACUGACGAGCUCUCACUUGGCCUAGAAUGAUGAAAUCGGAAACAACUCCUGGACUGCAGAUCACGUAUGACUCGGGACAUCUCAGCCACUUGUGUCUGGAGCAACAGAGGAUUGAGCAUCA
# B10: chr4:148551591:148551592:-_ENSMUSG00000063077_ENSMUST00000060537|mus_hu|mus_mus_mus_hu_False|1_48 (ssRNA)
# RNA: GGGAGUUCUACAGUCCGACGAUCACCUGACAAAAUUAAAUAUCCCUGUAAAUUAGACAAUAAGCAGCAGGCAACAAAGUCUUUGCUUUGAAAUAUGUGCCAGGAAAAGUCAUCUUGUUUUUAGAUCUCAAGAGACACAACCAUCAACAGAGGAUUGAGCAUCA
# B11: 32390341_32390461_6886_3pUTR_ENSMUSG00000053774_ENSMUST00000115151|mouse|control|control (ssRNA)
# RNA: GGGAGUUCUACAGUCCGACGAUCACUUUAACCCAAGGAGGACCCAGAGGUUCAAGGUUAUGUUCAACUAACUACACAGUCACUGAAGAGGUCAGCCUGAUCCAGGACAACCAGGACUAGAUAAAGAAAACUUAUCUCAAAGAACAACAGAGGAUUGAGCAUCA
# B12: chr5:56189439:56189440:+_ENSG00000095015_ENST00000399503|hu_hu|FALSE|FALSE (ssRNA)
# RNA: GGGAGUUCUACAGUCCGACGAUCAAAGACUGGAUGCUUCAGUAGCUCUCUUGAUGGAGGUCUGUCCUGAGGUUGAAGUUCUAAACAACGAAGAGCCACAUCUCGUAAACCAGGAGACAAAUGUGAAGGGAUCGAUGGAGCAGUCAACAGAGGAUUGAGCAUCA
# B13: chr14:52780626:52780627:-_ENSMUSG00000035726_ENSMUST00000046709|mus_mus|FALSE|FALSE (ssRNA)
# RNA: GGGAGUUCUACAGUCCGACGAUCUGAGCACUGCACCACAUAUGGACUUGUAAGGAGGAAAAAAAAAAAAAAAAAAAAAAAAAAAACAGCCACGAGUGCCAGUGUUUGUCUUCUGAUGCAGCAAAAACAACCCCAGAAUGUGCACAACAGAGGAUUGAGCAUCA
# B14: chr3:142455422:142455423:-_ENSMUSG00000004591_ENSMUST00000043812|mus_hu|FALSE|FALSE (ssRNA)
# RNA: GGGAGUUCUACAGUCCGACGAUCGAAAAAACAAUAAAGUCAUAGAUUAGGAGAAAAAAAUAUAAAAUCAAACCAAACCAAAACAAACAAAAAACUACAGGCAAGUGGAAAGUCAUGGUUUGUAAAAAGACAACCCUAAAAGAGCAACAGAGGAUUGAGCAUCA
# B15: 2840810_2840930_7205_3pUTR_ENSG00000087266_ENST00000503393|human|control|control (ssRNA)
# RNA: GGGAGUUCUACAGUCCGACGAUCUGAGACCCUGUCUCAGAAAAAAAAAAAAAGAAAAGAAAAAGAAAAAGACAACAAGUUAAAAAAUGGGCAAAAGAUGAUAGACACUUCACAGGAGACAAAAUCAAAAUGGUUAAUAAAAACCAACAGAGGAUUGAGCAUCA
# B16: chr7:141441981:141441982:+_ENSG00000106028_ENST00000265304|hu_mus|hu_hu_hu_mus_False|38_38 (ssRNA)
# RNA: GGGAGUUCUACAGUCCGACGAUCCUCAUGUCUUACAAACUGACGAAAUACCUGUAACACAGGUCUUCGAAACAUGGCUUCUGUUUUUCUUACAACCAGUCUAAUCUGCUUUUCCUAAAGGAAAGAAAGAAAAGAGAAAAAUGACAACAGAGGAUUGAGCAUCA
# B17: chr1:39494447:39494448:+_ENSG00000168653_ENST00000372967|hu_mus|hu_hu_hu_mus_False|98_98 (ssRNA)
# RNA: GGGAGUUCUACAGUCCGACGAUCGCACCGAGCGGCGAUCUUGUAGGGCUGUUCUGCGCUUAGGAACAUAAAGUGCCGGUCCAGGCUGAUGCCCAGCUUUUUCUGUAUGUCAAGGAAAGGCAUGGCUCUGCAGUGCCCUUGUCACAACAGAGGAUUGAGCAUCA
# B18: chr16:75674161:75674162:-_ENSG00000065427_ENST00000302445|hu_hu|motif|central (ssRNA)
# RNA: GGGAGUUCUACAGUCCGACGAUCCCUACCUGCCACCUUUAAGGUGAUGUCAGUCAGGUGAUCCCCAGGCUGCAGGUGACGGUAUUUUUGGAUGAAGUCAGUGAGUGAGAUGUCUACAUGGAACUUGUGUGGGUAUGGGUCUUCCAACAGAGGAUUGAGCAUCA
# B19: 76004153_76004273_12107_CDS_ENSMUSG00000022565_ENSMUST00000071869|mouse|control|control (ssRNA)
# RNA: GGGAGUUCUACAGUCCGACGAUCCUUCAUGGCCUGGAAGAGGGAGAUGAGUUUCCCAGAGUAGGGGUCCUUGUAGCCAGUGACGGCACGCUCAGCUGACAGCAGCUUGUCCUUGAACUCGGGGCCCACAAUACCCAUACGAACCAACAGAGGAUUGAGCAUCA
# B20: chr11:93905761:93905762:+_ENSMUSG00000020859_ENSMUST00000103168|mus_mus|motif|central (ssRNA)
# RNA: GGGAGUUCUACAGUCCGACGAUCCGCUGGCACCCCGGUAGAAAUAGAAAAGUGCACAAGCAGCAAAACAGAGAGAGAUACGGAGAUCGCAGAAUUAAUGACCACCGCCCCGCCAACAAAGCCAAACACAAACAGCAGCAUGCACAACAGAGGAUUGAGCAUCA
# B21: chr13:113691719:113691720:-_ENSMUSG00000016018_ENSMUST00000022281|mus_hu|FALSE|FALSE (ssRNA)
# RNA: GGGAGUUCUACAGUCCGACGAUCGUAUUCACCAGAAGAAAUCCAUCGGAAAUCCUUCCCAUCAAAUUUGCGGGCAUUUGUAAAUAAAACAGUUCUAGCUGGCAUGUUAAUUCCCAUAGCAAAGGUCUCCGUGGCAAAUAAGGCCAACAGAGGAUUGAGCAUCA
# B22: chr7:135612788:135612789:-_ENSG00000105887_ENST00000393085|hu_mus|FALSE|FALSE (ssRNA)
# RNA: GGGAGUUCUACAGUCCGACGAUCGCCAAGAGGUGAAAACAAAGGUCUCAAAACACCCUGUUGCAUUAUAUUGACUCAUAGACUGAUCAUGUGCCUUCCACUUCCUAGCAGAAUGUCCAACUCUAUAGCUGCUUGGCCUUUUGGCAACAGAGGAUUGAGCAUCA
# Target: T1, UNK ZnF1-3
# Test: nsRBNS (natural sequence RNA bind-n-seq); RBNS binding buffer (assumed for nsRBNS): 25 mM Tris pH 7.5, 150 mM KCl, 3 mM MgCl2, 0.01% Triton X-100, 500 ug/ml BSA, 20 U/ml SUPERase-In, 4 C; UNK is unkempt and MSI1 is Musashi-1; names of the RNAs are library labels; protein concentration not given here; high values mean tight binding
row,Binder,binding signal [enrichment R]
1,B1,0.944
2,B2,0.719
3,B3,0.872
4,B4,1.14
5,B5,0.44
6,B6,1.23
7,B7,4.75
8,B8,0.886
9,B9,0.781
10,B10,1.29
11,B11,1.33
12,B12,1.08
13,B13,12.8
14,B14,3.8
15,B15,8.04
16,B16,0.817
17,B17,0.548
18,B18,0.761
19,B19,1.29
20,B20,2.32
21,B21,1.77
22,B22,1.02
